Giardia FBPA inh-1 = Giardia lamblia aldolase inhibition | A8B2U2 | AID 2451 | purified Giardia FBPA | actives 0.71% (n = 290,000) | Potency, µM (doses to about 59.6 µM), most hits filed as inhibitors; note: nearly all actives have a fitted effect of over 55% in size
Target sequence (A8B2U2 whole entry, looked up): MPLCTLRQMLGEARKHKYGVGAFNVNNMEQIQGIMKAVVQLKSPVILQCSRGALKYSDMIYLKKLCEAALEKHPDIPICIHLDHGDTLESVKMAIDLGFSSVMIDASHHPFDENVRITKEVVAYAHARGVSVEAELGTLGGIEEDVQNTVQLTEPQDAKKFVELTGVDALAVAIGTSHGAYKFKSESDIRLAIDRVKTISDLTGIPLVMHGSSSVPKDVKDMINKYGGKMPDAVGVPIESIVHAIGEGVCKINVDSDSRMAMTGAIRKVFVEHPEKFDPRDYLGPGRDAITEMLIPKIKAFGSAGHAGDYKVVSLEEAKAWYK
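Giardia FBPA (40 nM reagent) was preincubated 10 min at RT with compound (up to 57.5 uM final), then substrate plus GAPDH/TPI/NAD/arsenate coupling system with diaphorase/resazurin was added; resorufin fluorescence (525/598 nm) was read after 20 min.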
Tb PYK inh = blocks Trypanosoma brucei pyruvate kinase; Potency, µM (doses to about 76.8 µM), most hits filed as inhibitors; actives 0.12% (n = 410,000); TbPYK enzyme, Kinase-Glo Plus ATP luminescence, 45 min; note: nearly all actives have a fitted effect of over 50% in size
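Luminescent Kinase-Glo Plus end-point after 45 min room-temperature reaction of T. brucei pyruvate kinase started with 130 uM ADP (final). Buffer TEA 50 mM pH 7.2 with KCl, MgCl2, BSA, Tween-20; titration-based qHTS with fitted concentration-effect curves.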
Sm TGR inh = blocks Schistosoma mansoni thioredoxin glutathione reductase | AID 485364 | Potency, µM (series often up to 114 µM), most hits filed as inhibitors | actives 3% (n = 360,000) | purified TGR, DTNB reduction, TNB absorbance 405 nm; note: nearly all actives have a fitted effect of over 60% in size
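First, TGR (20 nM dispensed) and NADPH were mixed with compound. Second, a 15 min room-temperature incubation followed. Third, further NADPH and then DTNB were added to start the reaction. Finally, TNB absorbance was monitored kinetically.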
FMDV inh = foot and mouth disease virus antiviral activity; FMDV antiviral cell-based qHTS; Potency, µM (doses to about 57.9 µM), most hits filed as inhibitors; actives 1.2% (n = 410,000); AID 1159524; calls by dose curve; tested in HEK293T cells; note: read-out not given here; nearly all actives have a fitted effect of over 45% in size
HCMV antiviral = blocks human cytomegalovirus replication; HFF cells, HCMV-luciferase reporter, 72 h; stronger effect = lower value; activity change, negative = inhibition, % at 57.5 µM; actives 4.5% (n = 410,000); in the data active = activity change below about -60%; inconclusive = no clear call, values can overlap the other calls; inactive = above about -39%
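Two compound doses tested in HFFs infected with HCMV-luciferase, MOI 1 PFU/cell, 72 h at 37C. Lysate luminescence read with OneGlo; data normalized against buffer-only and 10uM Salinomycin inhibitor controls.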
RE007 growth inh = less growth of the S. pombe RE007 Vpr strain | S. pombe RE007 Vpr strain, BacTiter-Glo ATP luminescence, 24 h | Potency, µM (series often up to 92.2 µM), actives largely listed as inhibitors | actives 0.21% (n = 360,000) | AID 651644; active = well fitted falling curve with a large enough effect; inconclusive = small, poorly fitted or top-dose-only effect; inactive = no such curve, though single readings can be large or run the other way; note: nearly all actives have a fitted effect of over 50% in size
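Fission yeast RE007 carrying one integrated HIV-1 vpr copy, seeded at OD 0.01 in PMG+AL medium with 23 nL pinned compound. Grown 24 h at 30 degrees; viability read by BacTiter-Glo luminescence after 5 min.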
Giardia growth = Giardia lamblia growth inhibition; shares compounds with Giardia FBPA inh-1; Giardia lamblia trophozoite growth inhibition; Potency, µM (doses to about 57.5 µM), usual class: inhibitors; actives 5% (n = 1,500); AID 2785;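 note: trophozoites exposed to compound for 48 h at 37 °C; nearly all actives have a fitted effect of over 70% in size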
Mammalian tox = toxic to mammalian cells in Giardia aldolase counter-screen; shares compounds with Giardia FBPA inh-1; mammalian cell viability counter-screen, qHTS; Potency, µM (series often up to 57.5 µM), usual class: inhibitors; actives 4% (n = 1,500); AID 2786;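 note: Chinese hamster ovary cells used as mammalian cytotoxicity surrogate; viability measured as cellular ATP by luminescence; compound exposure lasted 48 h before reading; nearly all actives have a fitted effect of over 60% in size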
Giardia FBPA inh-2 = confirmation of Giardia fructose-bisphosphate aldolase inhibitors; shares compounds with Giardia FBPA inh-1; purified Giardia aldolase enzyme activity, qHTS; Potency, µM (titrated, usually from 57.5 µM), usual class: inhibitors; actives 5% (n = 1,500); AID 2787; note: nearly all actives have a fitted effect of over 45% in size
Rabbit aldolase = blocks rabbit muscle aldolase in Giardia aldolase selectivity test | Potency, µM (doses to about 57.5 µM), usual class: inhibitors | actives 4% (n = 1,500) | shares compounds with Giardia FBPA inh-1 | Rabbit muscle FBPA enzyme inhibition, selectivity counter-screen; note: nearly all actives have a fitted effect of over 60% in size
Target sequence (P00883 whole entry, looked up): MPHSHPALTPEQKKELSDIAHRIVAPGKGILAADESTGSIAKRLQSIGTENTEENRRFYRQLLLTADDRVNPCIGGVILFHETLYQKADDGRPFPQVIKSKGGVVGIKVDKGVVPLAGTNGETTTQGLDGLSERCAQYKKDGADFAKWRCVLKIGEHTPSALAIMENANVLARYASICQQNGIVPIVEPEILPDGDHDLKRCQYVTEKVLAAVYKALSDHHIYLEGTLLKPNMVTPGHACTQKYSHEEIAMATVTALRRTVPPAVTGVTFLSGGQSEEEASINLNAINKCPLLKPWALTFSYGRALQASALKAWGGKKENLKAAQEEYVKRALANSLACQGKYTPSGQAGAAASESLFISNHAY
GAPDH coupling = GAPDH inhibition flagged for Giardia aldolase hits; shares compounds with Giardia FBPA inh-1; GAPDH coupling enzyme counterscreen, biochemical, qHTS; Potency, µM (top dose mostly 57.5 µM), most hits filed as inhibitors; actives 6% (n = 1,500); AID 2795; note: nearly all actives have a fitted effect of over 55% in size
Large screens that a line does not name were inactive (follow-up assays come after a bar, where shown); [ ] = remark or other dose. Most compounds without a hit are left out; they make up all but 7.7% or so of the library. Unless noted, calls come from the whole dose curve; as a rule, active = well fitted curve in the direction sought with a large enough effect; inconclusive = small, poorly fitted or top-dose-only effect, or another doubt; inactive = no such curve, though single readings can be large; an effect the other way counts as inactive or inconclusive.

Cc1nc(-n2nc(C)c(CCC(C)C)c2C)sc1C(=O)Nc1ccc(Br)cc1	none (no result: Giardia FBPA inh-1, RE007 growth inh)
CC(C)(C)NC(=O)c1nn2c(C(F)(F)F)cc(-c3ccccc3)nc2c1Br	none
COc1ccc(S(=O)(=O)N(CC(C)C)CC(C)C)c2cccnc12	none
COCC(=O)N1CC(=O)N2[C@@H](CO)[C@@H](c3ccc(Br)cc3)[C@@H]2C1	none (no result: Giardia FBPA inh-1, Tb PYK inh, Sm TGR inh, FMDV inh, RE007 growth inh)
Cc1ccc2nc(N3CCCCCC3)c(CN(CC3CCCO3)C(=O)c3cncs3)cc2c1 (stereo not given)	none (no result: Giardia FBPA inh-1, Tb PYK inh, Sm TGR inh, HCMV antiviral, RE007 growth inh)
COc1cc(NCc2ccccc2O)c2ncccc2c1	none
CC1=C(n2c(=O)c(-c3ccccc3)nc3ccccc32)C(=O)Nc2ccccc2N1	none (no result: Giardia FBPA inh-1, Tb PYK inh, Sm TGR inh, FMDV inh, RE007 growth inh)
C/C(CC(=O)Nc1cc(Cl)ccc1Cl)=N\NC(N)=S	Giardia FBPA inh-1 inconclusive
O=C(NNS(=O)(=O)c1ccccc1)c1ccc([N+](=O)[O-])cc1	none
COc1ccc(N2CC(NC(=O)C3CC3)CC2=O)cc1OC (stereo not given)	none (no result: Giardia FBPA inh-1, RE007 growth inh)
Cc1ccc(C(=O)OCC(=O)Nc2ccccc2)cc1NC(=O)c1ccco1	none
Oc1ccccc1CNc1cccc2cccnc12	Giardia FBPA inh-1 6.3µM | Giardia growth inactive | Mammalian tox inactive | Giardia FBPA inh-2 inactive | Rabbit aldolase inactive | GAPDH coupling inactive
C=CCn1c(-c2ccncc2)n[nH]c1=S	Giardia FBPA inh-1 2.51µM, Tb PYK inh inconclusive | Giardia growth inactive | Mammalian tox inactive | Giardia FBPA inh-2 inactive | Rabbit aldolase inactive | GAPDH coupling inactive
Cc1ccc(Cn2c(C3CCCN3c3nc(C)cs3)nc3cc(C(F)(F)F)ccc32)cc1 (stereo not given)	Giardia FBPA inh-1 28µM (no result: HCMV antiviral) | Giardia growth inactive | Mammalian tox inactive | Giardia FBPA inh-2 inactive | Rabbit aldolase inactive | GAPDH coupling inactive
CCc1nn(C)c(-c2n[nH]c(=S)n2N)c1Cl	Giardia FBPA inh-1 inconclusive, Tb PYK inh inconclusive
COc1ccc(-c2cn3c(n2)sc2cc(C(=O)NCCc4ccccc4)ccc23)cc1	none (no result: Giardia FBPA inh-1, HCMV antiviral, RE007 growth inh)
CC1CC(=O)C2=C(C1)Nc1ncnn1C2c1ccccc1 (stereo not given)	none
COc1ccc(S(=O)(=O)NNC(N)=S)cc1	Giardia FBPA inh-1 9.98µM | Giardia growth inactive | Mammalian tox inactive | Giardia FBPA inh-2 inactive | Rabbit aldolase inactive | GAPDH coupling inactive
CC1OCC23CC[C@@]4(C)CCC(C)(C)C[C@H]4[C@]2(C)CCC12C3CC[C@@]1(C)C2C(=O)CC(=O)[C@@H]1C (stereo not given in full)	none (no result: Tb PYK inh, Sm TGR inh, HCMV antiviral, RE007 growth inh)
COCCn1c(C)c(C)c2c(NCCc3ccccc3)ncnc21	Giardia FBPA inh-1 28µM, FMDV inh inconclusive, HCMV antiviral -99 | Giardia growth inactive | Mammalian tox inconclusive | Giardia FBPA inh-2 inactive | Rabbit aldolase inactive | GAPDH coupling inactive
Cc1cccc(-n2cnc(C(=O)O)c2)n1	Giardia FBPA inh-1 19.9µM | Giardia growth inactive[10.4 µM] | Mammalian tox inactive | Giardia FBPA inh-2 inactive | Rabbit aldolase inactive | GAPDH coupling inactive
C/C(=N/O)c1ccccn1	Giardia FBPA inh-1 3.15µM | Giardia growth inactive | Mammalian tox inactive | Giardia FBPA inh-2 inactive | Rabbit aldolase inactive | GAPDH coupling inconclusive
COCCOC(=O)c1c(N)n(Cc2ccco2)c2nc3ccccc3nc12	Giardia FBPA inh-1 7.06µM | Giardia growth inactive | Mammalian tox inactive | Giardia FBPA inh-2 inactive | Rabbit aldolase inactive | GAPDH coupling inactive
CCc1cc(-c2n[nH]c(=S)n2N)n(C)n1	Giardia FBPA inh-1 10µM | Giardia growth inconclusive | Mammalian tox inactive | Giardia FBPA inh-2 inactive | Rabbit aldolase inactive | GAPDH coupling inactive
CCOC(=O)CSC1=C(C#N)C(c2ccccc2)C(C(C)=O)=C(C)N1 (stereo not given)	Sm TGR inh inconclusive (no result: FMDV inh)
CCn1c(-c2ccccc2F)nc2cc(C(=O)N3CCNC(=O)C3CC(=O)OC)cc(NC(C)=O)c21 (stereo not given)	none (no result: Giardia FBPA inh-1, Tb PYK inh, Sm TGR inh, HCMV antiviral, RE007 growth inh)
CCc1ccccc1NC(=O)Cn1ccn(Cc2ccccc2)c(=O)c1=O	none (no result: Giardia FBPA inh-1, RE007 growth inh)
O=C(NCc1ccco1)N[C@H]1CC[C@@]23CCCN2C(=O)CCC[C@H]3C1Cc1ccccc1 (stereo not given in full)	none (no result: Giardia FBPA inh-1, Tb PYK inh, Sm TGR inh, FMDV inh, RE007 growth inh)
